Several values for one entry are separate records, joined by “and”; a condition that tells them apart may be missing. Equal entries are not always repeated. Activity calls are given as the source filed them.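 Rule for the calls, unless noted: active = compounds whose cell count with miR-34 switched on is under 0.7 times the count with it off; inactive = the rest.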
Columns and labels:
[1] = stimulators of nuclear beta-catenin in C2C12, primary screen, imaging, WNT3A-conditioned medium, mouse C2C12, NPC library (AID 1117326; in the data active = nuclear beta-catenin stimulation mostly above about 4.2%, no sharp cut-off; inactive = mostly below about 10%); conditions: stronger effect = higher value
[2] = stimulators of insulin release from INS-1E, primary screen, cell-based, 5 mM glucose, NPC library (AID 1117329;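 active = compound raises insulin release from rat beta cells at 5 mM glucose, no numeric limit stated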); conditions: rat INS-1E insulin secretion, at 10 µM, stronger effect = higher value
[3] = growth inhibition of GSK3B-pretreated HCT116 cells – cell-based, CellTiter-Glo, 0.2 to 20 µM (AID 1117336;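 active = compounds lowering colon cancer cell viability after pretreatment blocking the GSK3B kinase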); conditions: HCT116 viability after GSK3B inhibitor, at 20 µM, stronger effect = higher value
[4] = inhibition of endothelial tube formation, primary screen, imaging, VEGF stimulated, CD31 staining, tube area, NPC library (AID 1117340;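 active = compound that reduces growth-factor-driven endothelial tube area in a mixed cell culture, no cutoff stated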); conditions: VEGF-stimulated ADSC/ECFC co-culture, at 10 µM, stronger effect = higher value
[5] = glucagon-like peptide 1 release enhancers, primary assay, NCI-H716 cell line, NPC library (AID 1117341;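 active = compound raises GLP1 secretion from the human gut endocrine cells, with no numeric limit stated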); conditions: NCI-H716 cells, at 10 µM, stronger effect = higher value
[6] = HCT116 colon cancer cell growth inhibition, primary screen, CellTiter-Glo luminescence, NPC library (AID 1117342;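 active = compounds that lower survival of HCT116 colon cancer cells in the luminescence readout, no numeric limit stated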); conditions: at 20 µM (top of the series)
[7] = CellTiter-Glo luminescent readout of SW480 viability loss, NPC library primary (AID 1117343;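 active = compounds that lower viability of the colon cancer cells in the luminescence readout, with no numeric limit stated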); conditions: CellTiter-Glo luminescence; at 20 µM (top of the series) unless noted
[8] = decreased DLD-1 cellular survival, CellTiter-Glo luminescent readout, NPC compound collection, primary HTS (AID 1117346;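 active = compounds that lower survival of DLD-1 colon cancer cells in the luminescence readout, no cutoff given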); conditions: DLD-1 viability, CellTiter-Glo luminescence; at 20 µM (top of the series)
[9] = differential killing of epithelial or mesenchymal cells, primary screen, imaging, PC-3E GFP, TEM4-18 mCherry, co-culture (AID 1345086;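 active = compounds killing one labelled cell type while sparing the other, by normalised counts and ratio limits, not self-fluorescent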;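 for all read-outs here: cells exposed to compound for 72 h before imaging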;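 for red/green cell ratio (normalised): normalised mesenchymal count divided by normalised epithelial count so high means epithelial killing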); conditions: imaging cell counts, at 1 µM; for red/green cell ratio (normalised): actives lie on both sides, counts scaled to control wells, 1 = unselective
[10] = sensitizers of A549 cells to miR-34 induction, primary screen, imaging, A549 dox-inducible miR-34, nuclei and caspase counts (AID 1347080); conditions: A549 miR-34 inducible, Hoechst nuclei count, 48 h
[11] = biological target: NAD(+) hydrolase SARM1 (Homo sapiens) (UniProt Q6SZW1); assay: SARM1 TIR NADase inhibitors, cell lysate, NAD-Glo luminescence (AID 1508614;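 active = compound whose remaining NAD level is above about 45 nM, limit read from the data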;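 note: higher remaining NAD means stronger inhibition of SARM1 NADase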); conditions: SAM-TIR HEK293T lysate NADase, at 1 µM, stronger effect = higher value
[12] = liver-stage malaria parasite growth inhibition, primary screen, cell-based, HepG2, luciferase luminescence, HepG2 viability (AID 624349; in the data active = parasite load remaining mostly below about 12%, no sharp cut-off; inactive = mostly above about 10%;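 note: 100% = mean of DMSO negative control wells on the same plate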); conditions: P. berghei liver stage in HepG2, luciferase luminescence, concentration not given here; parasite load remaining: stronger effect = lower value; viability: measured here: HepG2 viability without parasites
[13] = survival rescue of mitochondrial mutant cells in low glucose, primary screen, MELAS cybrids, Rieske KO mouse fibroblasts, CellTiter-Glo (AID 1508586;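 active = mean z-score across replicates of 1.96 or higher in either the MELAS or the Rieske mutant cell line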;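 note: z relative to plate mean and SD of compound and empty wells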)
[14] = hESC survival regulators, cell-based (AID 493140; call rule not given here;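 note: cells exposed to compounds for four days before counting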); conditions: human embryonic stem cell survival screen; stronger effect = higher value
[15] = measured here: epithelial PC-3E GFP cell survival
[16] = measured here: mesenchymal TEM4-18 mCherry cell survival
[17] = stronger effect = lower value, cell number ratio, induced over uninduced
[18] = measured here: relative caspase fold change +Dox/-Dox
[19] = measured here: total cells with miR-34 induction, stronger effect = lower value
[20] = measured here: total cells without miR-34 induction
[21] = MELAS cybrid survival, CellTiter-Glo 48 h, stronger effect = higher value
[22] = Rieske KO mouse fibroblast survival, CellTiter-Glo 72 h

NAD(+) hydrolase SARM1 (Homo sapiens), sequence (Q6SZW1 whole entry, looked up): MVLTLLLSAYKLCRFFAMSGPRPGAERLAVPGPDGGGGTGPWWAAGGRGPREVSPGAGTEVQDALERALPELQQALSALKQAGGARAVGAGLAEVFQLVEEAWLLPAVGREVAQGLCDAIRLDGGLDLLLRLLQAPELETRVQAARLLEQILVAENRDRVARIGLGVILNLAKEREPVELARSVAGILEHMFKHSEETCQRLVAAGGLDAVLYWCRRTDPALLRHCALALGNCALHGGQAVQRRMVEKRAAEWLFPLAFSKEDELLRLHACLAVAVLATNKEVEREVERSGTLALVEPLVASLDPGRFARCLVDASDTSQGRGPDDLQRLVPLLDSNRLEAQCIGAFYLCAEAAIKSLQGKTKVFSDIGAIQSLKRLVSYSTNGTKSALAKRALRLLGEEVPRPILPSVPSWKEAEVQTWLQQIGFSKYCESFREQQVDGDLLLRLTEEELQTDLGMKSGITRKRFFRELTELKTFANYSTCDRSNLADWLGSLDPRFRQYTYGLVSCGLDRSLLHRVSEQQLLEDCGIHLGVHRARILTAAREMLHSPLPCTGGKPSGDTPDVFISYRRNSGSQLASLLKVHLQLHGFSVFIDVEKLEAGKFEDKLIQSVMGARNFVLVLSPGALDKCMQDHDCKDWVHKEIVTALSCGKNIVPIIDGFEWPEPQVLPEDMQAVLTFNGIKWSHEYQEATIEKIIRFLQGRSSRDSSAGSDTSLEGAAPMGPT

With `CC(=O)Nc1ccc(C(=O)O)cc1` the nuclear beta-catenin stimulation ([1]; at 10 µM) was -0.6% (inactive), the nuclear beta-catenin stimulation ([1]; stimulation, at 2 µM) was 0.4% and the insulin secretion stimulation [2] was -1.8% (inactive). The viability decrease [3] was -11.6% (inactive), the tube area decrease [4] was -12.7% (inactive) and the GLP1 secretion stimulation [5] was -0.1% (inactive). For the same compound, the inhibition of viability [6] was -18.3% (inactive), the viability decrease (inhibition) [7] was 13.7% (inactive) and the viability decrease (inhibition) [8] was 11.3% (inactive). The red/green cell ratio (normalised) [9] was 1.14 (inactive), the normalised cell number [9, 15] was 0.87 and the normalised cell number [9, 16] was 0.99. For the same compound, the fold change [10, 17] was 0.937 (inactive), the fold change [10, 18] was 1.06 and the cell count [10, 19] was 9250. The cell count [10, 20] was 9880 and the remaining NAD [11] was 10 nM (inactive).

For `CC(=O)N(CC(O)CO)c1c(I)c(C(=O)NCCO)c(I)c(C(=O)NCC(O)CO)c1I` (configuration not stated), the nuclear beta-catenin stimulation ([1]; at 10 µM) was 9.8% (inactive), the nuclear beta-catenin stimulation ([1]; stimulation, at 2 µM) was 0.7% and the insulin secretion stimulation [2] was 0.3% (inactive). The viability decrease [3] was -3.3% (inactive), the tube area decrease [4] was 1.4% (inactive) and the GLP1 secretion stimulation [5] was 2.4% (inactive). The inhibition of viability [6] was -3.1% (inactive), the viability decrease (inhibition) [7] was -2.5% (active) and the viability decrease (inhibition) [8] was 0.4% (inactive). For the same compound, the red/green cell ratio (normalised) [9] was 0.83 (inactive), the normalised cell number [9, 15] was 1.22 and the normalised cell number [9, 16] was 1.02. For the same compound, the fold change [10, 17] was 0.937 (inactive), the fold change [10, 18] was 0.945 and the cell count [10, 19] was 9070. For the same compound, the cell count [10, 20] was 9680 and the remaining NAD [11] was 10 nM (inactive).

For `NS(=O)(=O)c1ccc(C(=O)O)cc1`, the nuclear beta-catenin stimulation ([1]; at 10 µM) was 1.5% (inactive), the nuclear beta-catenin stimulation ([1]; stimulation, at 2 µM) was 1.6% and the insulin secretion stimulation [2] was -0.4% (inactive). For the same compound, the viability decrease [3] was 15.4% (inactive), the tube area decrease [4] was -32.8% (inactive) and the GLP1 secretion stimulation [5] was 2.9% (inactive). For the same compound, the inhibition of viability [6] was -10.4% (inactive), the viability decrease (inhibition) [7] was 21.5% (inactive) and the viability decrease (inhibition) [8] was 3.9% (inactive). The red/green cell ratio (normalised) [9] was 0.82 (inactive), the normalised cell number [9, 15] was 1.25 and the normalised cell number [9, 16] was 1.03. For the same compound, the fold change [10, 17] was 0.907 (inactive), the fold change [10, 18] was 1.07 and the cell count [10, 19] was 8630. The cell count [10, 20] was 9520 and the remaining NAD [11] was 10 nM (inactive).

With `CN(C)CC/C=C1\c2ccccc2Sc2ccc(Cl)cc21` the parasite load remaining [12] was 79% (inactive) and 61.2% (inactive) and 17.9% (inactive), the viability [12] was 83.4% and 97.6% and 84.5% and the nuclear beta-catenin stimulation ([1]; at 10 µM) was 1.8% (inactive). For the same compound, the nuclear beta-catenin stimulation ([1]; stimulation, at 2 µM) was 0.5%, the insulin secretion stimulation [2] was 20.8% (active) and the viability decrease [3] was 51.1% (active). For the same compound, the tube area decrease [4] was 42.6% (active), the GLP1 secretion stimulation [5] was 15.7% (inactive) and the inhibition of viability [6] was 94.8% (active). The viability decrease (inhibition) [7] was 127% (active), the viability decrease (inhibition) [8] was 98.6% (active) and the red/green cell ratio (normalised) [9] was 1.04 (inactive). The normalised cell number [9, 15] was 1.11, the normalised cell number [9, 16] was 1.16 and the fold change [10, 17] was 0.848 (inactive) and 0.855 (inactive). The fold change [10, 18] was 1.41 and 2.28, the cell count [10, 19] was 6900 and 9070 and the cell count [10, 20] was 8140 and 10600. The z-score [13, 21] was 0.287 (inactive) and the z-score [13, 22] was 0.968.

With `C[C@H](O)C(=O)Nc1c(I)c(C(=O)NC(CO)CO)c(I)c(C(=O)NC(CO)CO)c1I` the survival [14] was 3.75 (inactive), the parasite load remaining [12] was 99% (inactive) and the viability [12] was 105%. The nuclear beta-catenin stimulation ([1]; at 10 µM) was -2.7% (inactive), the nuclear beta-catenin stimulation ([1]; stimulation, at 2 µM) was 2.4% and the insulin secretion stimulation [2] was 3.4% (inactive). The viability decrease [3] was 0.8% (inactive), the tube area decrease [4] was -18.2% (inactive) and the GLP1 secretion stimulation [5] was 0.1% (inactive). For the same compound, the inhibition of viability [6] was -1.3% (inactive), the viability decrease (inhibition) [7] was 15% (inactive) and the viability decrease (inhibition) [8] was -3.1% (inactive). The red/green cell ratio (normalised) [9] was 1.21 (inactive), the normalised cell number [9, 15] was 0.98 and the normalised cell number [9, 16] was 1.18. For the same compound, the fold change [10, 17] was 0.849 (inactive), the fold change [10, 18] was 2.22 and the cell count [10, 19] was 8600. For the same compound, the cell count [10, 20] was 10100, the z-score [13, 21] was -0.551 (inactive) and the z-score [13, 22] was -0.888.
